From PubChem BioAssay (Tox21)
Values without a mark were called inactive. Records with an inconclusive call do not appear. A call without a number means that no potency is given here. Calls of active or inactive are those of the source. Unless noted, the call rests on the fitted dose curve; in most records, active means well fitted curve in the direction sought with a large enough effect in the repeat runs; inconclusive means weak or mixed curves; inactive means no such curve, though single readings can be large; an effect the other way counts as inactive or inconclusive.

Legend:
[1] = A CellTox Green Cytotoxicity Assay to monitor cytotoxicity in HEK293 cells - 32 hour (AID 1224881); further: nearly all actives have a fitted effect of over 40% in size; further: potency means the concentration at half of the fitted maximal effect
Procedure, shortened: (§1)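 Cytotoxicity was tracked continuously in HEK293 cells by a DNA-binding dye excluded from viable cells. Compounds were transferred in DMSO 5 h after seeding; fluorescence was recorded at intervals up to 40 h.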

[2] = A CellTox Green Cytotoxicity Assay to monitor cytotoxicity in HepG2 cells - 0 hour (AID 1224882); further: nearly all actives have a fitted effect of over 35% in size
Procedure, shortened: (§2)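 Real-time, homogeneous cytotoxicity readout: dead-cell DNA staining by CellTox Green in HepG2 monolayers, fluorescence measured at timed intervals up to 40 h of continuous compound exposure.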

[3] = A CellTox Green Cytotoxicity Assay to monitor cytotoxicity in HepG2 cells - 32 hour (AID 1224883); further: nearly all actives have a fitted effect of over 50% in size
Procedure, shortened: as §2

[4] = A CellTox Green Cytotoxicity Assay to monitor cytotoxicity in HEK293 cells - 8 hour (AID 1224884); further: nearly all actives have a fitted effect of over 35% in size
Procedure, shortened: as §1

[5] = qHTS RealTime-Glo MT Cell Viability Assay in HepG2 cells - 16 hour (AID 1224885); further: nearly all actives have a fitted effect of over 50% in size
Procedure, shortened: (§3)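 HepG2 cells were seeded at 600 cells/well together with NanoLuc luciferase and a cell-permeant prosubstrate, preincubated 5 h at 37 C/5% CO2, then pin-dosed with compounds in DMSO. Nonlytic luminescence from viable cells was read at each time point.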

[6] = qHTS RealTime-Glo MT Cell Viability Assay in HEK293 cells - 24 hour (AID 1224886); further: top concentration of the series differs between compounds; nearly all actives have a fitted effect of over 50% in size
Procedure, shortened: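 HEK293 cells were seeded at 600 cells/well together with NanoLuc luciferase and cell-permeant prosubstrate, preincubated 5 h at 37 C/5% CO2, then given compound in DMSO by pintool. Luminescence from viable-cell prosubstrate reduction was read repeatedly over 40 h.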

[7] = qHTS RealTime-Glo MT Cell Viability Assay in HEK293 cells - 8 hour (AID 1224887); further: top concentration of the series differs between compounds; nearly all actives have a fitted effect of over 50% in size
Procedure, shortened: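 Nonlytic bioluminescent viability monitoring. HEK293 at 600 cells/well with reagent; 5 h settle; compound transfer by pintool; plates held at 37 C and read at set time points.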

[8] = A CellTox Green Cytotoxicity Assay to monitor cytotoxicity in HEK293 cells - 16 hour (AID 1224888); further: nearly all actives have a fitted effect of over 35% in size
Procedure, shortened: as §1

[9] = qHTS RealTime-Glo MT Cell Viability Assay in HepG2 cells - 0 hour (AID 1224889); further: nearly all actives have a fitted effect of over 50% in size
Procedure, shortened: as §3

[10] = A CellTox Green Cytotoxicity Assay to monitor cytotoxicity in HepG2 cells - 8 hour (AID 1224890); further: nearly all actives have a fitted effect of over 45% in size
Procedure, shortened: as §2

[11] = molecular target: Androgen receptor (Homo sapiens) (UniProt P10275); experiment: qHTS assay to identify small molecule antagonists of the androgen receptor (AR) signaling pathway using the MDA cell line in the presence of 0.5 nM R1881 (AID 1259243); further: nearly all actives have a fitted effect of over 50% in size
Procedure, shortened: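 Steps: seed MDA-kb2 cells, incubate 5 hr at 37C; pin-transfer compounds in DMSO; add R1881 to 0.5 nM final; incubate 16 hr; add ONE-Glo, wait 30 min at room temperature; read luminescence.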

[12] = qHTS assay to identify small molecule HDAC inhibitors (AID 1259364); further: nearly all actives have a fitted effect of over 45% in size; further: potency means the concentration at half of the fitted maximal effect
Procedure, shortened: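 Homogeneous cell-based luminescent assay of endogenous class I/II HDAC activity; HCT-116 cells, 2 h compound exposure, 30 min HDAC-Glo development at RT.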

[13] = qHTS assay to identify small molecule HDAC inhibitors - cell viability counter screen (AID 1259365)
Procedure, shortened: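 HCT-116 (wild type), 1,500 cells/well, overnight 37C/5% CO2; compound in DMSO 2hr; CellTiter-Glo 30min RT; luminescence read.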

[14] = qHTS assay to identify small molecule agonists of the sonic hedgehog signaling (Shh) pathway - cell viability counter screen (AID 1259366); further: nearly all actives have a fitted effect of over 50% in size; further: potency means the concentration at half of the fitted maximal effect
Procedure, shortened: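 CellTiter-Fluor fluorescence read-out, 1 hr at 37C, added after 23hr compound exposure. Cells: 3T3 Gli1-Luc, an NIH/3T3 clone with stably integrated Gli1-Luc reporter, plated 4hr before compound.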

[15] = qHTS assay to identify small molecule antagonists of the sonic hedgehog signaling (Shh) pathway - cell viability counter screen (AID 1259367); further: nearly all actives have a fitted effect of over 55% in size; further: potency means the concentration at half of the fitted maximal effect
Procedure, shortened: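 After a 4 hr settling period, 3T3 Gli1-Luc cells were treated with DMSO-dissolved chemicals and conditioned medium, kept 24 hr at 37C in 5% CO2, and assayed for viability by CellTiter-Fluor fluorescence following 1 hr reagent incubation.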

[16] = qHTS assay to identify small molecule agonists of the sonic hedgehog signaling (Shh) pathway (AID 1259368; calls by dose curve;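 further: NIH/3T3-derived 3T3Gli1-Luc cells carrying a stable Gli1-driven firefly luciferase reporter; series mostly up to about 92 µM; nearly all actives have a fitted effect of over 15% in size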)
Procedure, shortened: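 Steps: seed 3T3 Gli1-Luc cells, incubate 4 hr at 37 C, pin-transfer compounds in DMSO alongside a positive control, incubate 24 hr, add luciferase detection reagent, wait 30 min at room temperature, read luminescence.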

[17] = qHTS assay to identify small molecule antagonists of the estrogen receptor alpha (ER-alpha) signaling pathway using the BG1 cell line in the presence of 0.1 nM 17-beta-estradiol - cell viability counter screen (AID 1259241); further: nearly all actives have a fitted effect of over 40% in size; further: potency means the concentration at half of the fitted maximal effect
Procedure, shortened: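 Live-cell protease activity (CellTiter-Fluor fluorescence, 30 min) was read in the same wells after VM7Luc4E2 cells had been exposed to compounds with 0.1 nM 17beta-estradiol for 22 hr at 37C.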

[18] = molecular target: Estrogen receptor (Homo sapiens) (UniProt P03372); experiment: qHTS assay to identify small molecule antagonists of the estrogen receptor alpha (ER-alpha) signaling pathway using the BG1 cell line in the presence of 0.1 nM 17-beta-estradiol (AID 1259244); further: nearly all actives have a fitted effect of over 50% in size
Procedure, shortened: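 After 5 days in hormone-depleted medium (charcoal-stripped serum, no phenol red), VM7Luc4E2 cells were seeded, incubated 24 h, then co-treated with compound and 0.1 nM (final) estradiol for 22 h before luminescence detection.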

[19] = qHTS assay to identify small molecule phospholipidosis (PLD) inducers (AID 1259344; active means well fitted curve in the direction sought with a large enough effect; an effect the other way counts as inactive or inconclusive)
Procedure, shortened: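 HepG2 cells grown on collagen I take up LipidTOX Red while exposed to compound for 24 h; after fixation they are imaged at 20x and pit metrics are extracted.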

[20] = qHTS assay to identify small molecule antagonists of the androgen receptor (AR) signaling pathway using the MDA cell line in the presence of 0.5 nM R1881 - cell viability counter screen (AID 1259242); further: nearly all actives have a fitted effect of over 45% in size
Procedure, shortened: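 Cytotoxicity toward MDA-kb2 cells is measured by CellTiter-Fluor live-cell protease fluorescence after 16 hr compound exposure at 37C in the presence of 0.5 nM R1881 stimulator.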

Chain of Androgen receptor (Homo sapiens) (P10275 whole entry, looked up): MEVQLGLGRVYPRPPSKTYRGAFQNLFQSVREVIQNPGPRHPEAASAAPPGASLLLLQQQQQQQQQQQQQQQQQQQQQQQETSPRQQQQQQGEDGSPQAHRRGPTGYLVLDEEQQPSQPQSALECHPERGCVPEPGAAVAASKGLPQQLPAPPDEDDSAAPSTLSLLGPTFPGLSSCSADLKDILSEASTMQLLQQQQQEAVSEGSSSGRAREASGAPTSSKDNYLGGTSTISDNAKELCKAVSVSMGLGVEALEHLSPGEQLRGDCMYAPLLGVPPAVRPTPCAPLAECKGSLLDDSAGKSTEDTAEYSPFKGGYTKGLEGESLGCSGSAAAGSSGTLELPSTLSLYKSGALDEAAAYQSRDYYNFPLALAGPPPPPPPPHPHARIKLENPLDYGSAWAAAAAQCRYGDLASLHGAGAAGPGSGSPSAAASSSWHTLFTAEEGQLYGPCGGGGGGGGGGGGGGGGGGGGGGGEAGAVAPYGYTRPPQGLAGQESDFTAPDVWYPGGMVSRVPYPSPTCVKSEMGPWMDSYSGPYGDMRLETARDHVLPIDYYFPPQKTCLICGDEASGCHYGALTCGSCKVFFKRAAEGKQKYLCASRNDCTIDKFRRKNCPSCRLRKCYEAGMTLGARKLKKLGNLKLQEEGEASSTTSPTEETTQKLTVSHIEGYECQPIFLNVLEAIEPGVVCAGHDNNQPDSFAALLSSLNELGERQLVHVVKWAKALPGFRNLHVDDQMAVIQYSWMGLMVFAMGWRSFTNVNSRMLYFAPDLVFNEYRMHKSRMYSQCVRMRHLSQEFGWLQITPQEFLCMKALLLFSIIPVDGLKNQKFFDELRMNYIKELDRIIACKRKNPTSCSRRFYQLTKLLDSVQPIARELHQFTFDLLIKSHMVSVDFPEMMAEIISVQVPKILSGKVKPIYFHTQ
Chain of Estrogen receptor (Homo sapiens) (P03372 whole entry, looked up): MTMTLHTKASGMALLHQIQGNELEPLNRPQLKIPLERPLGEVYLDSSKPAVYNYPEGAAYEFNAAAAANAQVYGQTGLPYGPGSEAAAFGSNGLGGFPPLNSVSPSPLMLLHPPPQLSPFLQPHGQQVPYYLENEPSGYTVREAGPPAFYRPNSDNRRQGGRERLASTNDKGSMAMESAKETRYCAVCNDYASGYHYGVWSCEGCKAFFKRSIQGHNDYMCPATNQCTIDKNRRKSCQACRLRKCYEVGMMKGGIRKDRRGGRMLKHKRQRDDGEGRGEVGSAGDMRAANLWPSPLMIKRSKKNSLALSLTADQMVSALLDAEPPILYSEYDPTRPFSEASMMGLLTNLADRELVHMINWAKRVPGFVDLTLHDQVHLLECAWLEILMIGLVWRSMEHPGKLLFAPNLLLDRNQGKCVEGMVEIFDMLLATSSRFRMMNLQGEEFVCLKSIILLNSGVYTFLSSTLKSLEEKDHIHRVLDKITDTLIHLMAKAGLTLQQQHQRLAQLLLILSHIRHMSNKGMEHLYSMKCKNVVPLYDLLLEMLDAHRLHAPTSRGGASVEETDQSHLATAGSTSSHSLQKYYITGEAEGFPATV

Cc1cccc(OCC(O)CNC(C)(C)C)c1C (centres undefined)
Potency [1]: inactive
outcome [2]: inactive
Potency [3]: inactive
Potency [4]: inactive
outcome [5]: inactive
Potency [6]: inactive
Potency [7]: inactive
outcome [8]: inactive
Potency [9]: inactive
outcome [10]: inactive
Potency [11]: inactive
Potency [12]: inactive
outcome [13]: inactive
Potency [14]: inactive
Potency [15]: inactive
outcome [16]: inactive

O=C(CCNNC(=O)c1ccncc1)NCc1ccccc1
Potency [1]: inactive
outcome [2]: inactive
Potency [3]: inactive
Potency [4]: inactive
outcome [5]: inactive
Potency [6]: inactive
Potency [7]: inactive
outcome [8]: inactive
outcome [10]: inactive
Potency [17]: inactive
Potency [18]: inactive
outcome [19]: inactive
Potency [12]: inactive
outcome [13]: inactive
Potency [14]: inactive
Potency [15]: inactive
outcome [16]: inactive

Cc1ccccc1OCC(O)CO (centres undefined)
Potency [1]: inactive
outcome [2]: inactive
Potency [3]: inactive
Potency [4]: inactive
outcome [5]: inactive
Potency [6]: inactive
Potency [7]: inactive
outcome [8]: inactive
Potency [17]: inactive
outcome [20]: inactive
outcome [19]: inactive
Potency [12]: inactive
outcome [13]: inactive
Potency [14]: inactive
Potency [15]: inactive
outcome [16]: inactive

CN=C(NC#N)Nc1ccc(C2=NNC(=O)CC2C)cc1 (centres undefined)
Potency [1]: inactive
outcome [2]: inactive
Potency [3]: inactive
Potency [4]: inactive
outcome [5]: inactive
Potency [6]: inactive
Potency [7]: inactive
Potency [9]: inactive
outcome [10]: inactive
Potency [17]: inactive
outcome [20]: inactive
outcome [19]: inactive
Potency [12]: inactive
Potency [14]: inactive
Potency [15]: inactive
outcome [16]: inactive

Cc1cccc2nccnc12
Potency [1]: 24.5 µM (active)
outcome [2]: inactive
Potency [3]: inactive
Potency [4]: inactive
outcome [5]: inactive
Potency [6]: inactive
Potency [7]: inactive
Potency [9]: inactive
outcome [10]: inactive
outcome [20]: inactive
Potency [12]: inactive
outcome [13]: inactive
Potency [14]: inactive
Potency [15]: inactive
outcome [16]: inactive

CN(C)CCOCCO
Potency [1]: inactive
outcome [2]: inactive
Potency [3]: inactive
Potency [4]: inactive
outcome [5]: inactive
Potency [6]: inactive
Potency [7]: inactive
outcome [8]: inactive
Potency [17]: inactive
outcome [20]: inactive
Potency [12]: inactive
outcome [13]: inactive
Potency [14]: inactive
Potency [15]: inactive
outcome [16]: inactive

C[Si](C)(C)C
Potency [1]: inactive
outcome [2]: inactive
Potency [3]: inactive
Potency [4]: inactive
outcome [5]: inactive
Potency [6]: inactive
Potency [7]: inactive
Potency [9]: inactive
outcome [10]: inactive
Potency [17]: inactive
Potency [12]: inactive
outcome [13]: inactive
Potency [14]: inactive
Potency [15]: inactive
outcome [16]: inactive

Nc1ccc([N+](=O)[O-])c(N)c1
Potency [1]: inactive
outcome [2]: inactive
Potency [3]: inactive
Potency [4]: inactive
outcome [5]: inactive
Potency [6]: inactive
Potency [7]: inactive
outcome [8]: inactive
outcome [10]: inactive
Potency [17]: 53.1 µM (active)
Potency [18]: inactive
Potency [12]: inactive
outcome [13]: inactive
Potency [14]: 29.9 µM (active)
Potency [15]: 33.5 µM (active)
outcome [16]: inactive

CCCOC(=O)C(C)O (centres undefined)
Potency [1]: inactive
outcome [2]: inactive
Potency [3]: inactive
Potency [4]: inactive
outcome [5]: inactive
Potency [6]: inactive
Potency [7]: inactive
Potency [9]: inactive
outcome [10]: inactive
Potency [17]: inactive
outcome [20]: inactive
Potency [11]: inactive
Potency [12]: inactive
outcome [13]: inactive
Potency [14]: inactive
Potency [15]: inactive
outcome [16]: inactive

O=S(=O)(O)c1cc(O)c2ccc(Nc3ccccc3)cc2c1
Potency [1]: inactive
outcome [2]: inactive
Potency [3]: inactive
Potency [4]: inactive
outcome [5]: inactive
Potency [6]: inactive
Potency [7]: inactive
outcome [8]: inactive
Potency [17]: inactive
outcome [20]: inactive
Potency [18]: inactive
Potency [12]: 24.3 µM (active)
Potency [14]: inactive
Potency [15]: inactive
outcome [16]: inactive

COc1cc2c(cc1OC)[C@@H]1CC(=O)[C@@H](CC(C)C)CN1CC2
Potency [1]: inactive
outcome [2]: inactive
Potency [3]: inactive
Potency [4]: inactive
outcome [5]: inactive
Potency [6]: inactive
Potency [7]: inactive
outcome [8]: inactive
outcome [10]: inactive
Potency [17]: inactive
outcome [19]: inactive
Potency [12]: inactive
outcome [13]: inactive
Potency [14]: inactive
Potency [15]: inactive
outcome [16]: inactive

CCCCCCCCCCl
Potency [1]: inactive
outcome [2]: inactive
Potency [3]: inactive
Potency [4]: inactive
outcome [5]: inactive
Potency [6]: inactive
Potency [7]: inactive
Potency [9]: inactive
outcome [10]: inactive
outcome [20]: inactive
Potency [12]: inactive
outcome [13]: inactive
Potency [14]: inactive
Potency [15]: inactive
outcome [16]: inactive

CC(CO)c1ccccc1 (centres undefined)
Potency [1]: inactive
outcome [2]: inactive
Potency [3]: inactive
Potency [4]: inactive
outcome [5]: inactive
Potency [6]: inactive
Potency [7]: inactive
Potency [9]: inactive
outcome [10]: inactive
Potency [17]: inactive
outcome [20]: inactive
Potency [11]: inactive
Potency [12]: inactive
Potency [14]: inactive
Potency [15]: inactive
outcome [16]: inactive

CC(C)NCC(O)COc1cccc2[nH]ccc12 (centres undefined)
Potency [1]: inactive
outcome [2]: inactive
Potency [3]: inactive
Potency [4]: inactive
outcome [5]: inactive
Potency [6]: inactive
Potency [7]: inactive
outcome [10]: inactive
outcome [20]: inactive
Potency [11]: inactive
outcome [19]: inactive
Potency [12]: inactive
outcome [13]: inactive
Potency [14]: inactive
Potency [15]: inactive
outcome [16]: inactive

COC(=O)c1ccccc1C(=O)c1ccc(OCCN2CCCCC2)cc1
Potency [1]: inactive
outcome [2]: inactive
Potency [3]: inactive
Potency [4]: inactive
outcome [5]: inactive
Potency [6]: inactive
Potency [7]: inactive
outcome [8]: inactive
outcome [20]: inactive
Potency [18]: inactive
outcome [19]: inactive
Potency [12]: inactive
outcome [13]: inactive
Potency [14]: inactive
Potency [15]: inactive
outcome [16]: inactive

O=C(NCCc1c[nH]c2ccccc12)c1cccnc1
Potency [1]: inactive
outcome [2]: inactive
Potency [3]: inactive
Potency [4]: inactive
outcome [5]: inactive
Potency [6]: inactive
Potency [7]: inactive
outcome [8]: inactive
outcome [10]: inactive
outcome [20]: inactive
Potency [11]: inactive
Potency [18]: inactive
outcome [19]: inactive
outcome [13]: inactive
Potency [14]: inactive
Potency [15]: inactive
outcome [16]: inactive
